# HT1080-NT tox: kills 2HG-producing HT-1080-NT fibrosarcoma cells. Potency, µM (highest dose often 46.1 µM), for the others: at the top dose activity, negative = less viability, most hits filed as cytotoxic. AID 686970. HT-1080-NT fibrosarcoma viability, CellTiter-Glo ATP luminescence, 48 h. 360,000 tested, 1.6% active;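 note: NT is the 2HG producing partner of a matched IDH1 knockdown line; 0% = DMSO-treated cells and -100% = media-only wells without cells; nearly all actives have a fitted effect of over 55% in size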
#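 Fibrosarcoma NT cells, 750 per well in 5% FBS RPMI, were exposed to compound for 48 hours. Viability: CellTiter-Glo luminescence.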
# HT1080 IDH1KD tx: HT-1080 IDH1 knockdown cell toxicity (counter line). HT-1080 IDH1 knockdown viability, ATP luminescence, 48 h. Potency, µM (highest dose often 46.1 µM), for the others: at the highest dose activity, negative = toxicity, hits mostly cytotoxic. 360,000 tested, 2% active. AID 686971;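 note: 0% = DMSO wells and -100% = cell-free medium wells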
#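 Using the IDH1-knockdown HT-1080 line run in the same batch and compound series as the NT line, viability after 48 h at 37 °C was determined by CellTiter-Glo luminescence and expressed as % activity.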
# KB-V1 MDR tox: KB-V1 MDR subline cytotoxicity. KB-V1 MDR cells viability, CellTiter-Glo, 72 h. Potency, µM (series often up to 46.1 µM), actives largely listed as cytotoxic. 400,000 tested, 3.4% active; note: nearly all actives have a fitted effect of over 60% in size
#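 Luminescent ATP read-out (CellTiter-Glo, 10 min) measures survival of drug-selected KB-V1 MDR cells after 72 h, 37 degrees C compound exposure. Medium: phenol-red-free DMEM, 10% FBS. Values from fitted concentration-response curves.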
# KB-3-1 cytotox: kills parental KB-3-1 adenocarcinoma cells. KB-3-1 viability, CellTiter-Glo ATP luminescence, 72 h. Potency, µM (highest dose often 46.1 µM), hits mostly cytotoxic. 400,000 tested, 1.4% active; note: nearly all actives have a fitted effect of over 60% in size
#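 Cells are dispensed, compounds pinned in, plates held at 37 °C for 72 h, then CellTiter-Glo is added and luminescence read after 10 minutes. Cell line: parental KB-3-1 in phenol-red-free DMEM, 10% FBS.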
# Active calls of the source: *; i = inactive; ? = inconclusive; nt = no result given. The list is not random: actives were taken first. Their share in the collection is about 5.7%. Calls come from the whole dose curve; as a rule, active = well fitted curve in the direction sought with a large enough effect; inconclusive = small, poorly fitted or top-dose-only effect, or another doubt; inactive = no such curve, though single readings can be large; an effect the other way counts as inactive or inconclusive. Unless noted, % is set by controls: 0 for no effect and ±100 for the full control effect; potency is the fitted concentration of half-maximal effect.
SMILES,HT1080-NT tox,HT1080 IDH1KD tx,KB-V1 MDR tox,KB-3-1 cytotox
Cc1ccnc(NC(=O)CSc2ccc3c(c2)OCCO3)c1,7%,0%,18µM*,i
CCC(C)c1ccccc1N1CC(C(=O)NCCC2=CCCCC2)CC1=O (configuration not stated),-2%,1%,23µM*,i
Fc1cccc2sc(Nc3nnc(-c4ccco4)o3)nc12,-24%,-30%,9.2µM*,?
Cn1c(-c2ccccc2)n[nH]c1=S,?,23%,i,i
COc1ccc(CCNC(=O)c2cc(-c3ccccc3OC)on2)cc1OC,7%,1%,?,i
COc1ccc(/C=N/NC(=O)c2cccnc2)cc1CN1CCOCC1,1%,-4%,i,i
O=C(Nc1ccc(F)cc1Cl)c1cnc(N2CCOCC2)c2ccccc12,nt,nt,i,i
Cc1cccc(C2CC(=O)Nc3cc4c(cc32)OCO4)c1 (configuration not stated),nt,nt,i,?
O=C1C(=O)c2ccccc2C(O)=C1CCCCl,16µM*,?,?,?
O=[N+]([O-])c1ccc(C=C2c3ccccc3-c3ccccc32)cc1,nt,nt,?,i
COc1ccc(-c2cn(-c3ccccc3)c(=S)[nH]2)cc1OC,-19%,-10%,i,3.3µM*
Cc1ccc(NC(=O)C2CCCN(S(=O)(=O)c3cccc4nsnc34)C2)cc1C (configuration not stated),nt,nt,i,i
O=C(Nc1cccc2ncccc12)c1ccc([N+](=O)[O-])o1,16µM*,15µM*,?,i
O=C(/C=C/c1ccc(F)cc1)NC(=S)NNC(=O)c1cnccn1,-14%,-19%,?,5.8µM*
COc1cc(OC)cc(C(=O)c2c(C)c(C#N)c3ccccn23)c1,?,12%,?,5.2µM*
Cc1ccc(C(=O)c2cn(Cc3ccccc3C)c3nc(C)ccc3c2=O)cc1,nt,nt,i,i
CCOc1ccccc1C1NC(=O)c2ccccc2O1 (configuration not stated),12%,13%,i,i
Cc1cc(N/N=C/c2ccc(Cl)cc2Cl)nc(NCc2ccccc2)n1,-11%,?,8.2µM*,i
CN1CCN(C(=O)c2cccc(-c3cnc4cnc(-c5ccccc5Oc5ccccc5)cn34)c2)CC1,?,23µM*,7.3µM*,?
C=CCN(C)CCCCCCOc1ccc(C(=O)c2ccc(Br)cc2)c(F)c1,nt,nt,i,i
COc1cc(SC)ccc1C(=O)NCCOc1ccc(C)c(C)c1,-8%,-9%,16µM*,i
CN(Cc1nc2ccccc2c(=O)[nH]1)C(=O)c1cccc(S(=O)(=O)N2CCc3ccccc32)c1,-15%,-13%,16µM*,i
COc1ccc(C(C)=O)cc1COc1ccccc1[N+](=O)[O-],1%,-15%,i,i
CC(Sc1nn(-c2ccc(F)cc2)c(=S)s1)C(=O)c1c(N)n(C)c(=O)n(C)c1=O (configuration not stated),-18%,-17%,6.5µM*,?
Clc1ccc2[nH]c3c(N4CCC5(CC4)OCCO5)ncnc3c2c1,16µM*,8.2µM*,16µM*,15µM*
SMILES,HT1080-NT tox,HT1080 IDH1KD tx,KB-V1 MDR tox,KB-3-1 cytotox
COc1ccc(CCNC(=O)CSc2cn(CCNC(=O)c3cccc(C(F)(F)F)c3)c3ccccc23)cc1OC,nt,nt,?,i
Cc1c(C(=O)Nc2ccc(-c3nnc4n3CCCCC4)cc2)oc2c1ccc1ccccc12,?,15µM*,?,?
COC(=O)c1ccccc1NC1=C/C(=N\S(=O)(=O)c2ccc(C(=O)O)cc2)c2ccccc2C1=O,23µM*,21µM*,18µM*,?
COc1ccc(/C=N/NC(=O)c2ccccc2Cl)cc1CSc1nc2ccccc2s1,4.5µM*,?,7.3µM*,5.8µM*
CCCSc1nnc(NC(=O)Nc2ccccc2)s1,-9%,0%,21µM*,?
CC(Oc1ccccc1)C(=O)Nc1ccc(C(=O)OCc2cc(=O)n3ccsc3n2)cc1 (configuration not stated),nt,nt,i,i
Cc1ccc(-c2csc3nnc(SCC(=O)Nc4cccc(C)n4)n23)cc1,-6%,-3%,7.3µM*,i
CC1(C(=O)NCc2ccccc2)Cc2c(-c3ccccc3)ccnc2O1 (configuration not stated),?,?,?,21µM*
COc1ccc(CCNC(=O)c2cc3c(-c4ccc(OC)c(OC)c4)nn(C)c3s2)cc1OC,nt,nt,?,i
Cc1ccc(Cl)cc1NC(=O)CCc1c(C)nc2c3cccnc3nn2c1C,nt,nt,i,i
CCN(CC)c1ccc(C2C(C(=O)OC(C)C)C(=O)CC(C)(O)C2C(=O)OC(C)C)cc1 (configuration not stated),-3%,-2%,18µM*,i
CC(C)(C)OC(=O)N[C@@H](Cc1ccccc1)c1nnc(SCC(=O)O)o1,-1%,1%,i,i
O=C(Nc1ccc(S(=O)(=O)N2CCCc3ccccc32)cc1)C1CCCO1 (configuration not stated),0%,-24%,i,i
Cc1ccc(NC(=O)Cn2cc(S(=O)(=O)N3CCN(c4ccccc4F)CC3)c3ccccc3c2=O)cc1F,nt,nt,i,i
CCN1C(=O)c2cccc3c(S(=O)(=O)Nc4ccccc4OC)ccc1c23,-1%,-11%,16µM*,?
CCCC(=O)NC(=S)Nc1ccc(S(=O)(=O)Nc2ccc(OCC)cc2)cc1,4.6µM*,23µM*,?,i

# High-throughput results (PubChem)
